Screening results (PubChem BioAssay)
PfHsp90 set2 – inhibits growth of yeast expressing Plasmodium falciparum Hsp90; S. cerevisiae expressing PfHsp90, BacTiter-Glo ATP, 48 h; yeast lacking PDR1 and PDR3 efflux regulators; inhibition, % at 9.4 µM; hit rate 0.32% among 310,000; AID 504621;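 active = every replicate shows inhibition above about 80%, whatever the replicate mean, limit read from the data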;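 note: 0% = DMSO neutral controls and 100% = 20 µM radicicol positive controls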
tim10-1 inh – growth inhibitors of tim10-1 mutant yeast; hit rate 2.2% among 330,000; S. cerevisiae tim10-1 ts strain growth, BacTiter-Glo, 24 h; inhibition, % at 20 µM; AID 463190;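 active = inhibition of at least 40%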;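 note: mutant grown at 25 °C; 0% = DMSO wells with yeast and 100% = wells holding no yeast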
tim23-1 inh – inhibits growth of tim23-1 mutant yeast | S. cerevisiae tim23-1 growth, BacTiter-Glo luminescence, 24 h | inhibition, % at 20 µM | hit rate 1.3% among 330,000 | AID 463212;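 active = growth inhibition of the mutant yeast at or above 50%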;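 note: temperature-sensitive mutant grown at 25 °C; plate controls were DMSO-treated mutant yeast for no effect and medium wells lacking yeast for full effect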
TIM10 inh – inhibits growth of TIM10 yeast strain | S. cerevisiae TIM10 strain growth, BacTiter-Glo luminescence, 24 h | inhibition, % at 10 µM | hit rate 1.4% among 330,000;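 active = inhibition of 40% or more at the single tested concentration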;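 note: wild-type TIM10 isogenic control strain grown at permissive 25 °C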
Rce1 inh – inhibitors of yeast Ras-converting enzyme; calls only; Q03530; yeast membranes, quenched prenylated peptide cleavage fluorescence; hit rate 0.27% among 290,000;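 active = fall in fluorescence gain of 50% or more versus controls, with final raw signal at or below 3038400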;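 note: plate controls were neutral control wells for no effect and wells lacking membranes for full effect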
Target sequence (Q03530 whole entry, looked up): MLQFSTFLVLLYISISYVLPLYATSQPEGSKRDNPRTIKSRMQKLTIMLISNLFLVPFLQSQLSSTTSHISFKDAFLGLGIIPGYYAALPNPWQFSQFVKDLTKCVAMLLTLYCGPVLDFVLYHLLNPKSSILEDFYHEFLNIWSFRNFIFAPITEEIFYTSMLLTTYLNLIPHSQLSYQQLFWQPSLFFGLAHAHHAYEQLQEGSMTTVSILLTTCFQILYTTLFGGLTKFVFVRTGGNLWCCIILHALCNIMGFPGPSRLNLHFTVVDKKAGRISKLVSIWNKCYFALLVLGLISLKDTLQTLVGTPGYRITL
tim10-1 conf – tim10-1 yeast growth inhibition, confirmed | shares compounds with tim10-1 inh | S. cerevisiae tim10-1 ts strain growth, BacTiter-Glo, 24 h | inhibition, % at 20 µM | hit rate 56% among 7,400;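 active = inhibition of yeast growth at or above a set limit in either of two repeat tests at 20 µM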;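 note: tim10-1 mutant grown at permissive 25 °C to find synthetic lethal compounds; 0% = DMSO yeast wells and 100% = medium wells without yeast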
* marks the source's active call; other numbers are inactive results; i = inactive; / = no result shown. This is a sample that favours compounds with a hit; in the whole collection about 3.7% have one here.

SMILES	PfHsp90 set2	tim10-1 inh	tim23-1 inh	TIM10 inh	Rce1 inh	tim10-1 conf
CCOC(=O)c1c(N)sc2c(OC)c(Br)ccc12	14	58*	39	32	i	45*
CCCCNC(=S)NCc1ccc2[nH]c3c(c2c1)CCCC3	17	40*	49	33	i	10
CCN1C(=O)[C@@H]2[C@H](C1=O)[C@@H]1C[C@H]3C(=O)N(CC)C(=O)[C@H]3[C@@H]3C1=C(C(=O)N1C(=O)OC(=NCC4CC4)[C@]31C)[C@@H]2C	-11	5	-1	1	i	/
CCN(CC(=O)NCc1ccc(F)cc1)C(=O)/C=C/c1ccc(OC)c(S(=O)(=O)NC(C)C)c1	-2	-14	12	-16	i	/
CC(Sc1nnc(NC2CC2)s1)C(=O)Nc1ccc(N2CCOCC2)cc1 (configuration not stated)	24	0	-15	-7	/	/
O=C(O)c1ccc(COc2ccccc2Cl)cc1	-17	16	24	27	i	/
CCOC(=O)c1c(S(=O)(=O)N2CCN(Cc3ccccc3)CC2)c(C)n(C)c1C	7	4	10	0	i	/
CS(=O)(=O)CCC(C(=O)OCc1ccc(Cl)cc1)N1C(=O)c2ccccc2C1=O (configuration not stated)	3	16	19	7	i	/
COc1ccccc1OCCNC(=O)Nc1ccc(Br)cc1	-26	40*	27	-7	i	31*
Cc1cccc(N2CCN(C(=O)CCC(=O)N3Cc4ccccc4Oc4ncccc43)CC2)c1C	11	54*	26	-12	i	-20
CCOC(=O)c1ccc(NS(=O)(=O)c2ccc(Cl)nc2)cc1	/	4	13	16	i	/
COc1cc(NC(=S)N2CCN(c3ccccn3)CC2)cc(OC)c1	-1	23	15	-2	i	/
COc1ccc(CNC(=O)Cn2nc(C)c3c(C)n(-c4ccc(C)cc4)nc3c2=O)cc1OC	4	5	-7	13	i	/
CCOC(=O)C1CCN(S(=O)(=O)c2ccc(OC)c(Cl)c2Cl)CC1	-20	40*	14	23	i	5
COc1cc(Nc2nc3ccccc3nc2NS(=O)(=O)c2ccc([N+](=O)[O-])cc2)cc(OC)c1OC	-8	46*	38	22	i	35*
COc1ccccc1/C=C1\SC(=S)N(CCC(=O)N2CCCCC2CCO)C1=O (configuration not stated)	2	42*	34	16	i	9
O=C(OCc1ccc([N+](=O)[O-])cc1)C1CC(=O)N(CCc2ccccc2)C1 (configuration not stated)	/	43*	27	18	i	17
S=C(NCc1ccc2[nH]c3c(c2c1)CCCC3)Nc1ccccc1Cl	-66	21	15	6	i	/
COc1ccc(C(=O)C(CN2CCCC2)c2ccccc2)cc1 (configuration not stated)	0	45*	-26	38	i	43*
COc1ccc(NC(=S)NCc2ccc(Cl)cc2)c(OC)c1	8	24	30	17	i	/
Cc1cc2nc(/C(C#N)=C\c3ccc(-c4ccccc4C(=O)O)o3)[nH]c2cc1C	-12	46*	30	10	i	39*
Cc1cccc(CN2CCc3c(OCC(=O)N4CCCc5ccccc54)cccc3C2=O)c1	-2	32	29	29	i	/
CCOC(=O)C(C)Sc1ncc(-c2ccc(Cl)cc2)cn1 (configuration not stated)	/	1	38	16	i	/
CCOP(=O)(OCC)/C(C#N)=C/c1ccc(-c2ccc(F)cc2F)o1	-6	47*	34	9	i	32*
O=C(c1ccccn1)N1CCCC(N2CCN(c3ccccc3)CC2)C1 (configuration not stated)	-10	4	-12	-3	i	/
O=C(CCl)N1CCN(S(=O)(=O)Cc2ccccc2)CC1	28	43*	29	18	/	20
O=C(c1ccc2nc(N3CCCCC3)sc2c1)N1CCN(c2ccccn2)CC1	-50	51*	49	37	i	35*
O=C(CCN1CCCC1)c1cccs1	-5	4	21	-4	i	/
CC1=C(C#N)C(c2ccccc2)C2=C(N1)c1ccccc1C2=O (configuration not stated)	-26	16	15	27	i	/
O=C(ON=C1CCN(S(=O)(=O)c2ccccc2)CC1)c1ccc(F)cc1	/	52*	46	37	i	54*
